PrPC surface inh: inhibitors of human cell surface prion protein PrPC, primary screen, cell-based, TR-FRET; Major prion protein (Homo sapiens), P04156; TR-FRET read-out; inhibition, % at 13.8 µM; 0.43% of 370,000 active; AID 720596, 2013; in the data active means inhibition above about 24%
VHR inh abs: VHR1 phosphatase inhibitors, primary screen, biochemical, absorbance, uHTS. recombinant VHR phosphatase, pNPP absorbance. inhibition, % at 13.3 µM. 0.52% of 290,000 active; in the data active means inhibition above about 50%
Target sequence (P51452 whole entry, looked up): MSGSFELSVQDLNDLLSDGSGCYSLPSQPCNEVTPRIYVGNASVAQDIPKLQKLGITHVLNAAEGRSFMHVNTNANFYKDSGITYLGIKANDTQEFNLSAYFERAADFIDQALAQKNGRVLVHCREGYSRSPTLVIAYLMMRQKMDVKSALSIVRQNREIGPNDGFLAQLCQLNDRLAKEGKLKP
MazF activator: activators of E. coli MazEF toxin-antitoxin RNase, primary screen, biochemical, fluorescence, uHTS | 0.32% of 350,000 active | Endoribonuclease toxin MazF (Escherichia coli (strain K12)), P0AE70 | activation, % at 20 µM | FAM/BHQ RNA-DNA oligo cleavage fluorescence, 5 h; in the data active means activation above about 50%
Target sequence (P0AE70 whole entry, looked up): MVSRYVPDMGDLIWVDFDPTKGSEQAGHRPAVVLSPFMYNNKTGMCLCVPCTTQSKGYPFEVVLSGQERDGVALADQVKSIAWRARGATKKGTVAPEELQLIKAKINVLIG
PrP 5UTR inh: inhibition of PrP 5' UTR reporter expression; cell-based PrP 5' UTR mRNA reporter, plate reader; inhibition, % (no concentration beside the values); 0.35% of 340,000 active; in the data active means inhibition above about 52%
PfHsp40 yeast: rescue of yeast from PfHsp40 toxicity, primary screen, S. cerevisiae, ATP luminescence; S. cerevisiae expressing PfHsp40, growth rescue; growth rescue, % at 12.5 µM; 0.68% of 340,000 active; AID 504582, 2011; in the data active means growth rescue above about 28%, passing the limit was not always enough;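 further: yeast W303a lacking pdr1 and pdr3 grown in galactose medium; growth measured after three days at 30 °C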
BJeLR viability: MLPCN primary cell-based screen for lethality selective to Ras in HRASV12 cells. 0.17% of 300,000 active. BJeLR (HRASV12) viability, CellTiter-Glo ATP luminescence, 48 h. inhibition, % (test concentration not listed); in the data active means inhibition above about 50%
Of the large screens only hits and unclear results are named; the others gave an inactive call. In the library only some 2.1% were active in any assay of this set; here they are far more common.

C=CCc1ccc(OCCn2nnc3ccccc32)c(OC)c1	VHR inh abs 56
NC(=O)Nc1ccc(Nc2ccccc2)cc1	none
O=C(NC(=S)Nc1cccc(Cl)c1Cl)C1CC1	none
O=C(C1CCN(c2ncnc3c2nc2n3CCCCC2)CC1)N1CCCCC1	VHR inh abs 52
COc1ccc(-c2cc3cc4c(cc3cn2)OCO4)cc1	none (no result: VHR inh abs, BJeLR viability)
Cc1cc(C(=O)NNC(=O)c2ccc(F)cc2)c(C)s1	none (no result: VHR inh abs, BJeLR viability)
O=C(Nc1ccc(F)c(Cl)c1)c1ccc2nc([C@@H]3O[C@H](CO)[C@H](O)[C@H](O)[C@H]3O)[nH]c2c1	none (no result: VHR inh abs, MazF activator, PrP 5UTR inh, PfHsp40 yeast, BJeLR viability)
COc1ccc(Cn2c(=O)[nH]c3cc(C(=O)NC4CCCC4)ccc3c2=O)cc1	none
COc1ccccc1NS(=O)(=O)c1cc(NC(=O)c2sccc2C)ccc1N1CCCC1	VHR inh abs 53
O=C(NC1CCS(=O)(=O)C1)c1ccc2c(c1)OCO2 (configuration not stated)	PfHsp40 yeast 44.2 (no result: VHR inh abs)
Cc1c(Cl)ccc2c1NC(=O)[C@]21N[C@@H](CCC(N)=O)[C@H]2C(=O)N(c3ccc(F)cc3)C(=O)[C@H]21	none
C[C@H]1CCCN1c1ccc2c(c1)OCCCN(C1CC1)S2(=O)=O	none (no result: VHR inh abs, MazF activator, PrP 5UTR inh, PfHsp40 yeast, BJeLR viability)
COc1cc2ncc(C(=O)c3ccccc3)c(N3CCN(Cc4ccccc4)CC3)c2cc1OC	PfHsp40 yeast 54 (no result: PrPC surface inh)
Cc1nc(SCC(=O)Nc2ccc3c(c2)OCCO3)c2oc3ccccc3c2n1	MazF activator 54
C/C(=N\Nc1ccc(C(=O)O)cc1)c1ccc2c(c1)Nc1ccccc1S2	PfHsp40 yeast 207
CC(=O)N(Cc1cc(=O)[nH]c2ccccc12)c1ccccc1	none
CC(=O)Nc1nc2ncccn2c1-c1ccccc1	none (no result: VHR inh abs, MazF activator, PrP 5UTR inh, PfHsp40 yeast, BJeLR viability)
CCN(Cc1ccccc1)C(=O)CSc1nc(C)cc(C)c1C#N	PfHsp40 yeast 128.6
COc1nccnc1NS(=O)(=O)c1ccc(NC(=S)NC(=O)c2ccccc2)cc1	VHR inh abs 52
Cc1ccc(-c2nc(N)c3c(-c4ccc(C)cc4)nn(C(C)(C)C)c3n2)cc1	none
CCOC(=O)Cn1c(=O)c(-c2ccccc2NCc2ccccc2)nc2ccccc21	MazF activator 61 (no result: VHR inh abs)
CCCCc1ccc(N2C(=O)[C@@H]3C(CC(N)=O)NC4(C(=O)Nc5ccc(F)cc54)[C@@H]3C2=O)cc1 (some centres not stated)	VHR inh abs 51
COc1cc(/C=N/n2c(C3CCCCC3)n[nH]c2=S)ccc1O	VHR inh abs 58.2
O=C(Cn1c(=O)[nH]c2ccsc2c1=O)NC1CCCCC1	none
CCC1CCCCN1CCCNC(=O)C1CCCN(S(=O)(=O)N2CC(C)CC(C)C2)C1 (configuration not stated)	VHR inh abs 54
CC(C)(C)c1ccc(C(=O)Nc2ccc(Cl)cc2)cc1	none
COc1ccc(-c2cc(=O)oc3c(C)c(OC(=O)c4cccs4)ccc23)cc1	MazF activator 109 (no result: BJeLR viability)
COC(=O)[C@]12CCCCC=C1N(Cc1ccc3c(c1)OCO3)C(=O)[C@H](CC(=O)N1CCN(C(=O)c3ccco3)CC1)C2	none (no result: VHR inh abs, MazF activator, PrP 5UTR inh, PfHsp40 yeast, BJeLR viability)
O=C(N/N=C/c1ccc(OC(=O)c2ccc3c(c2)OCO3)cc1)c1cncc(Br)c1	VHR inh abs 51
COc1cccc(-n2nnc3c(=O)n(Cc4cccc(F)c4)cnc32)c1	none
CCCc1nc(SCC(=O)Nc2nccs2)c2ccccc2n1	none
CC(=O)N1CCC(N(CCCOC(C)C)S(=O)(=O)c2ccc([N+](=O)[O-])cc2)CC1	VHR inh abs 53
CCCCn1c(N)c(N(CC)C(=O)c2ccccc2C)c(=O)[nH]c1=O	VHR inh abs 52.0
CCCCOc1ccc(C2CCC(C(C)=O)C(C)C2)cc1 (configuration not stated)	none
CCCCCCCNC(=O)C1(CC2CC(c3cccc(Br)c3)=NO2)CCN(C(=O)CCCCCBr)CC1 (configuration not stated)	PfHsp40 yeast 45 (no result: VHR inh abs)
NC(=O)c1ccccc1NC(=O)COc1ccc(Cl)cc1	none
Cc1cc(N=Nc2ccccc2C(=O)O)c(C)c(C)c1O	PfHsp40 yeast 150

Screening data deposited in PubChem by several laboratories.
